According to PubChem BioAssay (NCI):
The panel holds about 83,000 compounds, 20% with a hit somewhere; the sample as a whole holds those more often.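 Single-dose data. Exposure time 48 hours. Values below 10 considered active.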 A number with no mark means an inactive call. The source made the active and inactive calls.

Tested on: MOLT-4 leukemia
Experiment: NCI-60 one-dose screen, 48 h (100 = growth as untreated, 0 = no growth, -100 = all killed)
Details: 10 µM unless noted

First: O=C(Nn1c(NCC(=O)N2c3ccccc3Sc3ccccc32)nnc1-c1ccc(O)cc1)c1ccccc1
Second: N#Cc1c(-c2ccc(Cl)cc2)nc2c(c(-c3ccccc3)nn2-c2ccccc2)c1-c1ccc(O)cc1
The growth of the first is higher: 125% for the first, 24.3% for the second.

Going from N#C/C(=C\c1cccc2cnccc12)n1nnc2cccc(F)c21 to N/C(=N\c1nc2ccccc2s1)NC(=O)Nc1cccc2ccccc12, the growth falls from 26.2% to 19.9%.

Going from O=C(S)CNC(=O)c1ccccc1 to O=C1NC(=O)C(Cn2cnc3ccccc32)N1 (stereo not drawn), the growth rises from 87.7% to 99.6%.

Going from CN(C)c1ccc2nc3ccc(=[N+](C)C)c([N+](=O)[O-])c-3sc2c1 to CN(C)CC#Cc1ccc2ncc(C#N)c(Nc3ccc(F)c(Cl)c3)c2c1, the growth rises from 15.5% to 53.7%.

Going from O=C1c2ccccc2NC(n2sc3ccccc3c2=O)N1c1ccccc1 (stereo not drawn) to Cc1ccc2c(-c3cc(-c4ccccc4)nc(N)c3C#N)cc(=O)oc2c1, the growth falls from 99.4% to 94.5%.

Compared with CCOC(=O)c1nc(Nc2ccc(C(C)=O)cc2)sc1C, CC(=O)c1ccc(Nc2nc(C(C)=O)c(C)s2)cc1 is higher in growth: 97.8% for the first, 100% for the second.

Going from Oc1ccc(Cl)cc1Cc1cc(Cl)cc(Cl)c1O to CCOC(=O)/C(C#N)=C\Nc1ccc2ncnc(Nc3ccc(Cl)cc3Cl)c2c1, the growth rises from 19.2% to 58.8%.

Compared with COc1nc2ccc(C)cc2cc1-c1nc2c(cnn2-c2ccc(Br)cc2)c(=O)[nH]1, Cn1cc(C(=O)c2nc(-c3cn(C)c4ccc(F)cc34)no2)c2cc(F)ccc21 is higher in growth: 58.9% for the first, 99.6% for the second.

Going from CC(=O)OC[C@H]1OC(Sc2sc(C(=O)c3ccc(Cl)cc3)c(N)c2-c2nc3ccccc3s2)[C@H](OC(C)=O)[C@@H](OC(C)=O)[C@@H]1OC(C)=O (stereo partly drawn) to CCOC(=O)CC1C(COC(=O)NC)OC(n2cnc3c(NC(=O)Nc4ccccc4)ncnc32)C1O[Si](C)(C)C(C)(C)C (stereo not drawn), the growth falls from 97% to 34.3%.

Going from COc1cc(/C=C/C(=O)/C=C/c2cc(OC)c3c(c2OC)OCO3)c(OC)c2c1OCO2 to COc1ccc2c(c1OC)C(=O)O[C@H]2[C@H]1c2c(cc3c(c2OC)OCO3)CCN1C, the growth rises from 18.7% to 116%.

Going from COc1c(B(O)O)cc(C)cc1-c1nc2ccc3[nH]ncc3c2c2c1CCCC2 to COc1cc(C(=O)c2cc(C)c3[nH]c4ccc(C)cc4c3c2C)cc(OC)c1OC, the growth falls from 19.7% to 16.8%.

Compared with CCCCCCN(CCCCCC)c1ccc(/C=C2/SC(=O)NC2=O)c(C)c1, CN1C(=O)N(C)C2Nn3c(s/c(=C\c4ccccc4)c3=O)=NC21 (stereo not drawn) is higher in growth: 75.1% for the first, 109% for the second.

Going from COC(=O)c1ccc2[nH]c(O)c(C(=Nc3ccc(N(C)C(=O)CN4CCN(C)CC4)cc3)c3ccccc3)c2c1 to CN1CCN(Cc2ccc(NC(=O)c3cncc(C#Cc4cnccc4C#N)c3)cc2C(F)(F)F)CC1, the growth rises from 12.1% to 66.1%.

Compared with CC(=O)N1CCN(c2ccc(OCC3CO[C@](Cn4ccnc4)(c4ccc(Cl)cc4Cl)O3)cc2)CC1 (stereo partly drawn), COc1ccc(/C=N/Nc2cc(=O)[nH]c3ccc(Cl)cc23)cc1 is lower in growth: 77.4% for the first, 30.4% for the second.

Compared with c1cc(-c2nnc(SSc3ncnc4nc[nH]c34)o2)ccn1, COc1cc(C(=O)/C=C/c2c(Cl)nc3sccn23)cc(OC)c1OC is higher in growth: 18% for the first, 74% for the second.

C[C@]12CC[C@@H]3c4cc(OC(F)F)c(OS(N)(=O)=O)cc4CC[C@H]3[C@@H]1CC[C@@H]2O showed a growth of 18.7%.

In the case of Cc1nc2ccccc2c(/C=C/c2ccccc2)c1C(=O)/C=C/c1ccc(C(F)(F)F)cc1, the growth is reported as 4.69% (active).
In the case of CC(=O)Oc1ccccc1C(=O)N=C1[Se]CCCN1C(=O)c1ccccc1OC(C)=O, the growth is reported as 9.25% (active).
In the case of O=C(CCCCCCSc1nc(-c2ccccc2)cc(-c2ccccc2)n1)NO, the growth is reported as 5.23% (active).
Cc1cc(Cl)ccc1NS(=O)(=O)c1ccc(-c2cnc(C3CC3)o2)cc1 was tested, and the growth was 2.78% (active).
With Brc1ccc2[nH]cc(-c3nc(-c4c[nH]c5ccncc45)cs3)c2c1 the growth was -58.4% (active).
In the case of NC1CCN(c2nc(Nc3cccc(C(F)(F)F)c3)c3c(=O)[nH]ccc3n2)CC1, the growth is reported as -37.9% (active).

C#Cc1cccc(NC(=O)Nc2ccccc2NC(=O)CCl)c1 was tested, and the growth was 24.5% [8.25 µM].
